Inhibition data for 94 compounds are collected here from PubChem BioAssay AID449762 (Southern Research Specialized Biocontainment Screening …, 2010).

Values joined by “and” are separate entries in the source; they are usually repeats but may differ in a detail not shown here. Equal values may be shown once. Screen size: about 330,000 compounds; about 1,900 (0.58%) were called active. About 4% were inconclusive and are not listed. Rule as the data show it: inconclusive = inhibition above about 70% without an active follow-up result; inactive = below that. The list is a sample of the results. Potency and affinity values are given separately.

This assay is described as follows: M. tuberculosis growth inhibition, HTS (AID 449762).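 Also: bacterial growth assessed after seven days of incubation.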 The settings on record: M. tuberculosis H37Rv growth inhibition, 7H9 media; at 25 µM; stronger effect = higher value.
What is called inhibition is the relative decrease from the control value, in per cent. `Cc1ccc(S(=O)(=O)N2CCN(C(=O)CCc3c[nH]c4ccccc34)CC2)cc1`: the inhibition is -4.25% (inactive).

Consider `O=C(CCc1c[nH]c2ccccc12)OCC(=O)N1CCN(S(=O)(=O)c2ccccc2)CC1`, for which the inhibition is 43.2% (inactive).

For the compound `COc1cc(CNC(C)c2ccccc2)c(Br)cc1OCC(N)=O` (centres undefined), the inhibition is -3.38% (inactive).

As for `c1ccc(-c2cn3c(n2)SCC3)cc1`, the inhibition was -1.11% (inactive).

On to `Oc1ccc(-c2cn3c(n2)SCC3)cc1`, for which the inhibition was -2.38% (inactive).

On to `COc1ccc(NC(=O)c2cc(-c3ccc(C)cc3)on2)cc1OC`, for which the inhibition is -6.33% (inactive).

As for `COc1cc2c(cc1OC)C(C1C(=O)CCCC1=O)N(C(=O)CCl)CC2` (centres undefined), the inhibition is 2.64% (inactive).

Regarding `COc1cc2c(cc1OC)C(c1cc(Br)ccc1O)N(C(C)=O)CC2` (centres undefined), the inhibition was -0.81% (inactive).

For the compound `Cc1ccc(S(=O)(=O)N2[C@@H](c3ccc(Br)cc3)C(C(=O)O)=CC[C@H]2c2ccc3c(c2)OCO3)cc1`, the inhibition is 3.53% (inactive).

As to `CCOC(=O)c1cnc(SC2CC(=O)N(c3ccccc3)C2=O)nc1N` (centres undefined), the inhibition is -5.11% (inactive).

As to `CCOC(=O)c1cnc(SC2CC(=O)N(c3ccc(C)cc3)C2=O)nc1N` (centres undefined), the inhibition is -12.6% (inactive).

Take `CC(C)(C)OC(=O)C[C@H]1C/C=C\C[C@H](CC(=O)NCCO)C(=O)N2CCC[C@@H]2COC1=O`: the inhibition was 2.79% (inactive).

As to `CSc1ccc(CN2CCC(CO)(Cc3ccc(Cl)cc3)CC2)cc1`, the inhibition was 2.5% (inactive).

Take `CNC(=O)NC(=O)COC(=O)CCc1nc(=O)c2ccccc2n1C`: the inhibition was 2.07% (inactive).

In the case of `Cn1nnnc1Sc1ncnc2scc(-c3ccccc3)c12`, the inhibition is 15.1% (inactive).

For the compound `Cn1nnnc1Sc1ncnc2scc(-c3cccc4ccccc34)c12`, the inhibition is 61.1% (inactive).

As for `COc1cc(C(=O)Nc2cccc(-n3cnnn3)c2)cc(OC)c1OC`, the inhibition was -9.02% (inactive).

For the compound `Cc1ccc(-c2nn(-c3ccccc3)cc2C=C2C(=O)CC(C)(C)CC2=O)cc1`, the inhibition was 28.4% (inactive).

Regarding `CC1(C)CC(=O)C(=Cc2cn(-c3ccccc3)nc2-c2ccccc2)C(=O)C1`, the inhibition was 14.4% (inactive).

As for `CC1C=CCC2C(=O)N(c3cccc(C(=O)NCc4ccccc4)c3)C(=O)C12` (centres undefined), the inhibition is 0.47% (inactive).

Consider `COc1ccc(-c2cn3cc(C)ccc3n2)cc1OC`, for which the inhibition is -0.94% (inactive).

For the compound `COc1ccc(-c2cn3cc(Cl)ccc3n2)cc1OC`, the inhibition was 35.8% (inactive).

With `Cc1ccc(CN(C)C(=O)C2CCC(=O)N(C3CCCCCC3)C2)cc1` (centres undefined), the inhibition is 0.77% (inactive).

As to `OCCC1CN(Cc2cccn2-c2cccnc2)CCN1C1CCCCC1` (centres undefined), the inhibition was -3.37% (inactive).

For the compound `NC(=O)NOCc1c(Cl)cccc1Cl`, the inhibition was -2.55% (inactive).

In the case of `CO/N=C/NC(=O)NOCc1c(Cl)cccc1Cl`, the inhibition is -5.31% (inactive).

As for `CN(C(=O)c1ccc2nc(N)sc2c1)c1ccccc1`, the inhibition is -7.17% (inactive).

As for `COc1ccc(NC(=O)/C(=C\c2cccs2)NC(=O)c2ccco2)cc1`, the inhibition was 6.87% (inactive).

Turning to `CCOC(=O)N1CCN(C(=O)CCCN2C(=O)CSc3nc(C)cc(C)c32)CC1`, the inhibition is 0.43% (inactive).

As to `COc1ccc(NC(=O)CCl)cn1`, the inhibition is 55.6% (inactive).

Take `COc1ccc(CS(=O)(=O)/C(Cl)=C(/Cl)C(=O)Nc2ccc(OC)nc2)cc1`: the inhibition is 35% (inactive).

Consider `COc1ccc(S(=O)(=O)N2CCOCC2)cc1NC(=O)CCCOc1ccc(Cl)cc1C`, for which the inhibition was -8.9% (inactive).

As to `COc1ccccc1-n1c(-c2ccccc2)c[n+]2c1CCc1ccccc1-2`, the inhibition is 10.8% (inactive) and 4.8% (inactive).

Take `COc1ccc(-n2c(-c3ccc(Cl)cc3)c[n+]3c2CCCCC3)cc1`: the inhibition is -4.69% (inactive).

Take `O=c1cccc2n1C[C@@H]1C[C@@H]2CN(CC(O)c2ccc([N+](=O)[O-])cc2)C1` (some centres undefined): the inhibition was 9.8% (inactive).

In the case of `COc1ccccc1C(=O)COC(=O)c1cc([N+](=O)[O-])ccc1N1CCOCC1`, the inhibition was 32.4% (inactive).

For `Cc1ccccc1Nc1c(-c2ccccn2)nc2c(C)cccn12`, the inhibition was 1.32% (inactive).

Consider `Cc1cccn2c(Nc3ccccc3)c(-c3ccccn3)nc12`, for which the inhibition was 67.1% (inactive).

As for `CCSc1nnc(-c2ccc(S(=O)(=O)NCc3cccs3)cc2)o1`, the inhibition was -2.17% (inactive).

In the case of `Cc1ccc(C(=O)CSc2nnc(-c3c[nH]c4ccccc34)o2)cc1`, the inhibition is 0.92% (inactive).

Regarding `CSc1nnc(-c2ccc(Cl)cc2Cl)o1`, the inhibition is 26.3% (inactive).

On to `CCN(CC)C(=O)CSc1nnc(-c2c[nH]c3ccccc23)o1`, for which the inhibition is 1.41% (inactive).

As to `COc1ccccc1-c1nnc(SCC(=O)Nc2ccc(Cl)cc2Cl)o1`, the inhibition is -3.38% (inactive).

Regarding `CCN(CC)C(=O)CSc1nnc(-c2ccc(S(=O)(=O)NCc3ccccc3Cl)cc2)o1`, the inhibition was 5.34% (inactive).

In the case of `C/C(=N\O)c1noc(C)c1C(=O)Nc1nccs1`, the inhibition was -2.68% (inactive).

Take `O=S(=O)(c1cccc(-c2cn3ccccc3n2)c1)N1CCCCC1`: the inhibition was 0.63% (inactive).

Consider `CCOC(=O)[C@H]1NN=C(C(=O)OC)[C@@H]1c1ccccc1`, for which the inhibition was -5.97% (inactive).

In the case of `COCCOC(=O)N/C=C\c1nc2ccccc2c(=O)[nH]1`, the inhibition was -1.7% (inactive).

As for `COc1ccc(C2C(C(=O)N3CCN(C)CC3)c3cc(OC)c(OC)cc3C(=O)N2C)cc1` (centres undefined), the inhibition is 11% (inactive).

Take `CC(=O)c1ccc(NC(=O)C(C)O/N=C(\N)c2ccccc2)cc1` (centres undefined): the inhibition was 1.95% (inactive).

As for `CCCc1ccc(-c2cc(C(=O)NC3=NCCS3)c3ccccc3n2)cc1`, the inhibition is -0.06% (inactive).

For the compound `CC1CCCC(NC(=O)COC(=O)c2ccc(S(=O)(=O)N3CCOCC3)cc2)C1C` (centres undefined), the inhibition was -1.74% (inactive).

Regarding `Cc1ccc(C(=O)NNC(=O)c2csc(N3CCOCC3)n2)o1`, the inhibition is 0.22% (inactive).

As to `Cc1nn(-c2ccccn2)c2c1-c1nc(N)ncc1CC2`, the inhibition is 0.53% (inactive).

Regarding `Cc1nn(-c2ccc(F)cc2F)c2c1-c1nc(N3CCCC3)ncc1CC2`, the inhibition is 69.4% (inactive).

For `CCO/C=N/Nc1nc(C(F)(F)F)nc2c1cnn2Cc1ccccc1`, the inhibition is 60.4% (inactive).

With `COc1ccc(OC)c(NC(=O)c2ccc(OCC(=O)N3CCOCC3)c(OC)c2)c1`, the inhibition is 1.16% (inactive).

With `CN(Cc1ccccc1)c1nc(CN2CCOCC2)nc2scc(-c3ccccc3)c12`, the inhibition was 5.04% (inactive).

With `CCNc1nc(CN2CCCCC2)nc2scc(-c3ccccc3)c12`, the inhibition was 40.7% (inactive).

In the case of `O=C(Nc1ccccc1[N+](=O)[O-])C1=C(O)CCn2c1nc1ccccc12`, the inhibition is -3.87% (inactive).

Turning to `Cc1ccc(NC(=O)NCc2nc3ccccc3n2C)cc1`, the inhibition is -2.85% (inactive).

In the case of `COC(=O)CN1C(=O)N(c2ccccc2)C(N(O)C(=O)Nc2ccccc2)C1(C)C` (centres undefined), the inhibition is 2.21% (inactive).

On to `COc1ccc(Nc2nc(N3CCN(C)CC3)nc3ccccc23)c(OC)c1`, for which the inhibition was -4.21% (inactive).

`COc1ccc(Nc2nc(N3CCN(S(C)(=O)=O)CC3)nc3ccccc23)c(OC)c1`: the inhibition is 2.78% (inactive).

For `C=CCNC(=O)CN1C2CCCC1CC(NC(=O)c1ccccc1C)C2` (centres undefined), the inhibition is -6.37% (inactive).

For `O=C(COC(=O)c1ccccc1N1C(=O)C2C3CCC(C3)C2C1=O)c1ccccc1` (centres undefined), the inhibition was -3.76% (inactive).

Consider `COc1cc([N+](=O)[O-])ccc1NC(=O)CN1CCc2cc(OC)c(OC)cc2C1`, for which the inhibition was 6.98% (inactive).

Take `CCOC(=O)C(NCCCCl)c1ccccc1` (centres undefined): the inhibition was 0.32% (inactive).

Turning to `COc1ccccc1OCCCCN1CCCCC1`, the inhibition was 2.93% (inactive).

For the compound `COc1ccccc1OCCOCCN1CCCC1`, the inhibition is -4.15% (inactive).

Turning to `CCCc1cc(NC(=O)COC(=O)c2ccc(O)cc2O)n(-c2ccccc2)n1`, the inhibition is -2.82% (inactive).

For `CCCc1cc(NC(=O)COC(=O)c2nccnc2N)n(-c2ccccc2)n1`, the inhibition was 50.9% (inactive).

Consider `C=CCNC(=S)NNC(=O)CCC(O)COCCC(C)C` (centres undefined), for which the inhibition is 1.2% (inactive).

Take `CCOC(=O)N1CCC(NC(=O)c2cc(COc3ccccc3SC)on2)CC1`: the inhibition was 1.54% (inactive).

Regarding `COc1cc(/C=C2/C(=O)N(c3ccc(C)c(C)c3)N=C2C)cc([N+](=O)[O-])c1O`, the inhibition was -4.94% (inactive).

As for `CC1=NN(c2cccc(C(=O)O)c2)C(=O)/C1=C\C=C\c1ccco1`, the inhibition is -4.32% (inactive).

Turning to `Cc1nn(C)c(C)c1CNC(=O)Nc1cccc(Cl)c1C`, the inhibition was -2.03% (inactive).

As to `Cc1ccc([N+](=O)[O-])c(NC2OC(CO)C(O)C2O)c1` (centres undefined), the inhibition was -2.66% (inactive).

For `COc1ccc(C2CC(c3ccc(Br)cc3)=NN2C(=O)c2cccnc2)cc1` (centres undefined), the inhibition was 47.5% (inactive).

In the case of `N#CCc1nc2ccc(S(=O)(=O)N3CCOCC3)cc2s1`, the inhibition is -0.38% (inactive).

For `Cc1ccccc1CN1CCCN(Cc2ccc(Cl)cc2)S1(=O)=O`, the inhibition is 2.25% (inactive).

For the compound `CCOC(=O)c1c(NC(C)=O)sc2c1CCC(C=O)=C2Sc1ccccc1`, the inhibition was 6.72% (inactive).

As to `CCOC(=O)c1c(NC(=O)CCCC(=O)O)sc2c1CCC2`, the inhibition was 1.76% (inactive).

With `COc1cccc(Cn2c(=O)ccc3ccccc32)c1`, the inhibition was 7.74% (inactive).

For `O=C(Nc1ccc(Oc2cccc(C(F)(F)F)c2)nc1)c1ccccc1`, the inhibition was 14% (inactive).

As for `Cc1ccc(C(=O)Nc2ccc(Oc3cccc(C(F)(F)F)c3)nc2)cc1`, the inhibition is 3.4% (inactive).

In the case of `O=C1CN=CN=CN1c1ccc(Cl)cc1Cl`, the inhibition is 10.8% (inactive).

As for `CCOC(=O)N1CCN(C(=O)C2CCC(=O)N(CCCc3ccccc3)C2)CC1` (centres undefined), the inhibition was -4.71% (inactive).

Consider `Cc1cc(C)n(-c2nc3ccccc3c(=O)n2OCC(N)=O)n1`, for which the inhibition is 13.1% (inactive).

Turning to `Cc1cc(CC(C)C)n(-c2nc3ccccc3c(=O)n2OCc2ccccc2)n1`, the inhibition is 58.9% (inactive).

Turning to `Cc1ccc(S(=O)(=O)NCC(=O)N(CC(=O)NCC2CCCO2)c2ccc(Cl)cc2)cc1` (centres undefined), the inhibition was -3.29% (inactive).

With `COc1ccc(C(=O)NNC(=O)CSc2nc3c(c(=O)n(C)c(=O)n3C)n2C)cc1`, the inhibition was 1.02% (inactive).

Consider `O=C(Nc1ccc(C(F)(F)F)cc1)c1ccccc1`, for which the inhibition is 0.07% (inactive).

As to `COc1cc(NC(=O)C[n+]2ccc(C(=O)c3ccccc3)cc2)cc(OC)c1`, the inhibition is -7.81% (inactive).
